# Source: PubChem BioAssay (NCI)
# This is part of a sample that, as a whole, favours compounds with a hit. Of some 79,000 tested, about 15% had one in any assay. Unmarked numbers belong to inactive results. The source made the active and inactive calls. Cut-off read from the data, not from the text of the source: active = growth inhibition above about 70%; inactive = the rest.
# Legend:
# [1] = NCI Yeast Anticancer Drug Screen. Data for the rad50 strain (AID 155);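 note: 0% = growth of vehicle-only cultures of the same strain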; conditions: S. cerevisiae rad50 strain growth inhibition; at 50.0 µM; stronger effect = higher value
# Summary of the method: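 Cells are treated with compound, grown, and their growth is then scored against vehicle-only cultures of the same repair-deficient yeast strain.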
# [2] = NCI Yeast Anticancer Drug Screen. Data for the mec2-1 strain (AID 157); conditions: S. cerevisiae mec2-1 strain, at 50.0 µM, stronger effect = higher value
# Summary of the method: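 Using mec2-1 yeast: add compound, measure growth, express inhibition versus vehicle-treated cultures.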
# [3] = NCI Yeast Anticancer Drug Screen. Data for the sgs1 mgt1 strain (AID 161);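 note: 0% = growth of cultures given vehicle only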; conditions: S. cerevisiae sgs1 mgt1 strain, at 50.0 µM, stronger effect = higher value
# Summary of the method: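 Growth of a repair-deficient yeast mutant was monitored after compound treatment and expressed as inhibition relative to vehicle-treated cultures.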
# [4] = NCI Yeast Anticancer Drug Screen. Data for the cln2 rad14 strain (AID 165);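 note: 0% = growth equal to vehicle treated cultures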; conditions: S. cerevisiae cln2 rad14 strain, at 50.0 µM, stronger effect = higher value
# Summary of the method: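 Yeast strain cln2 rad14, bearing defects in cell cycle control and DNA repair, serves as the test system; values reflect growth inhibition compared with vehicle.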
# [5] = NCI Yeast Anticancer Drug Screen. Data for the bub3 strain (AID 167); conditions: S. cerevisiae bub3 mutant strain, at 50.0 µM, stronger effect = higher value
# Summary of the method: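 Part of a panel of yeast mutants defective in DNA damage repair or cell cycle regulation. Each strain is grown with compound, and inhibition is calculated relative to solvent-treated cultures.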
# [6] = NCI Yeast Anticancer Drug Screen. Data for the mlh1 rad18 strain (AID 175); conditions: S. cerevisiae mlh1 rad18 strain growth inhibition; at 50.0 µM; stronger effect = higher value
# Summary of the method: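 Steps: expose repair-defective yeast to compound; measure growth; express inhibition against vehicle-treated controls.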
Structure (SMILES),growth inhibition [1],growth inhibition [2],growth inhibition [3],growth inhibition [4],growth inhibition [5],growth inhibition [6]
CC/C(CC(=O)CCC(=O)Nc1ccccc1[N+](=O)[O-])=N/NC(=O)C[n+]1ccccc1,-1.8%,6.9%,-56.1%,16.4%,-1.35%,-12.7%
CN(Cc1ccccc1)C(=O)c1cccc(C(=O)N(C)Cc2ccccc2)c1,9.85%,22.5%,19.1%,13.8%,21.7%,17.6%
CN(C)c1ccc(C2NC(c3ccccc3)c3c(ccc4ccccc34)O2)cc1 (stereo unspecified),8.5%,2.45%,-12.7%,-22.8%,2.5%,0.95%
CCOC(=O)C(C(=O)/C=C\c1ccccc1)(C(c1ccccc1)c1ccccc1)C(c1ccccc1)c1ccccc1,-9.7%,14.7%,5%,-38.5%,2.9%,2.1%
c1ccc(CN2CCCCC(Sc3ccccc3)CC2)cc1 (stereo unspecified),90.2% (active),93.8% (active),92.2% (active),90.5% (active),89.7% (active),90.9% (active)
CC(C)C1OC2OCCCC2C(C(C)C)O1 (stereo unspecified),17.2%,-5.85%,8.15%,-11.9%,-22.1%,11%
Cc1cc(O)c(C(c2c(O)cc(C)c(Cl)c2C)C(Cl)(Cl)Cl)c(C)c1Cl,26.1%,21.9%,30.9%,39.6%,20.6%,18.2%
Cc1c(-c2ccccc2)[nH]n(C2=NCCN2)c1=O,10.8%,7.45%,-31.4%,-6.35%,-15.5%,-25%
CCCCCCCC/C=C\CCCCCCCC(=O)OCCN(CCOC(=O)CCCCCCC/C=C\CCCCCCCC)C(=O)c1ccccc1,-12.9%,-1.2%,-17.9%,-20.2%,-9.9%,-2.65%
O=C1NC(=O)N2CC(CI)OC2C1c1ccccc1 (stereo unspecified),0.25%,12.8%,10.2%,6.55%,-6.6%,11.4%
CC1=C/C(=N/NS(=O)(=O)c2ccc(C)cc2)CC(C)(C)C1,27.6%,-3.25%,11.8%,-22.3%,4.1%,13.2%
COS(=O)(=O)Cc1ccccc1,-21.6%,-15%,-16.8%,-19.2%,-12.3%,8.45%
CC(O)(CCCCCl)c1nc2ccccc2s1 (stereo unspecified),20.9%,-8.05%,25.4%,-0.8%,11.9%,17.1%
CC(C)(C)OC(=O)NC(CCC(=O)OCc1ccccc1)C(=O)NCCCO (stereo unspecified),-11.8%,-35.3%,8.4%,-9.35%,-15.7%,9.8%
Cn1cc(C2NC(=O)c3ccccc3N2)c2ccccc21 (stereo unspecified),-25.1%,-15.7%,-7.1%,12%,-15%,-11.7%
CCOC(=O)c1ccc(NC(=S)NC(=O)c2cccc([N+](=O)[O-])c2)cc1,-3.15%,6.55%,16.1%,-12.8%,15.1%,15.2%
CC/C=C(\C)C(C#N)(CCC)C(=O)OCC (stereo unspecified),-1.8%,-34.1%,-20.9%,-0.75%,-25.6%,-31.7%
CC[n+]1cc([N+](=O)[O-])ccc1Cl,17.5%,14.5%,13.6%,15.9%,12.4%,20.2%
Cc1ccc(/C=C/C(=N/Nc2ccccc2)C(C)CN(C)C)cc1 (stereo unspecified),-3.2%,-10.1%,-3.25%,-15.3%,-1.35%,-5%
CCOC(=O)c1nnsc1NC(=O)Nc1ccc(Cl)cc1,-5.05%,-21.2%,-3.4%,-6.55%,-44.9%,10.6%
O=CNc1ncccn1,-6.95%,1.3%,7.25%,-2.05%,-2.2%,-7.75%

Structure (SMILES),growth inhibition [1],growth inhibition [2],growth inhibition [3],growth inhibition [4],growth inhibition [5],growth inhibition [6]
CCOC(=O)c1c(N)sc2c1C(C(=O)OCC)CC2 (stereo unspecified),-8.95%,7.1%,-8.05%,-0.8%,14.8%,19.9%
COc1cc(OC2OC(CO)C(O)C(O)C2O)c2c(O)c3c(=O)cc(C)oc3cc2c1 (stereo unspecified),12.8%,19.4%,2.05%,20.7%,2.55%,3.8%
CC(=O)N(C(=O)CC(=O)NN)c1ccc(Cl)cc1,-19.1%,-21.3%,3.65%,26.3%,6.95%,26%
CC1CCCCC1(O)C(C(=O)O)c1ccccc1 (stereo unspecified),-8.1%,-9.85%,0.3%,-1.95%,-22%,-29.6%
Nc1ccccc1Nc1ccncc1,-3%,11.2%,-1.7%,-26.9%,-23.8%,-5.7%
Nc1nc(-c2cccc(S(=O)(=O)O)c2)c([N+](=O)[O-])c(=O)[nH]1,-10%,-8.05%,-15.7%,10.2%,-24.6%,17.6%
OCc1ccccc1C(c1ccc(O)cc1)c1ccc(O)cc1,26.3%,-7.9%,28.9%,18%,12.7%,5.15%
CCCc1cc2c(cc1CSc1ccccc1C(=O)O)OCO2,-13.6%,-8.75%,-1.9%,-84.7%,-7.6%,-12.4%
CCOC(OCC)c1ccc(O)cc1,-4.4%,3.15%,20.3%,-19.2%,-2.2%,12.1%
CCCCCC(CN(C)C)C(=O)CC(SCC)c1ccc(Cl)c(Cl)c1 (stereo unspecified),99.5% (active),99.5% (active),99.5% (active),99.5% (active),99.2% (active),99.3% (active)
CC(C)(C)NC(=O)NCCCl,1%,-11.4%,-2.45%,-33.9%,2.95%,5.35%
O=C(O)CCCCCCCCCCCc1ccccc1,-30.8%,-16.8%,-19.3%,-13.2%,5.55%,-38.5%
C=Cc1c2ccccc2cc2c1ccc1ccccc12,89.3% (active),95.2% (active),93.5% (active),87.2% (active),93.3% (active),95.2% (active)
Cc1cnn(-c2ccccc2)[n+]1[O-],0.65%,11.5%,9.5%,-28.8%,9.6%,6.4%
O=C(COc1ccc(Cl)cc1C(=O)O)NCc1cccc2ccccc12,-0.2%,36%,41.8%,0.9%,46%,31.6%
CCN(CC)CCOc1ccc(N2Cc3cc(OC)c(OC)cc3C2=O)cc1,-11.9%,-7.45%,-4.2%,13.5%,8.6%,-13.8%
C[C@]12CC[C@@H]3c4ccc(O)cc4CC[C@H]3[C@@H]1CC[C@@H]2OC(=O)CCc1ccccc1,35.1%,9.8%,26.3%,28.5%,-2.4%,31.1%
CCOC(=O)CCCNc1cc(OC)cc2cccnc12,-7.4%,-23.9%,-2.6%,-48.8%,19.8%,-8.7%
CC(C)=C1C(=O)C[C@]2(C)C[C@H]3O[C@]3(C)CC[C@@H]3O[C@@]3(C)CC[C@@H]12,0.3%,-8.05%,12.6%,14.1%,-1.65%,-66.5%
N#Cc1c(-c2ccccc2)c(-c2ccccc2)cc2c(=O)c3ccc(Cl)cc3[nH]c12,-27.3%,3.25%,-2.9%,12.4%,7.2%,2.4%
